TrxR1 inh: rat TrxR1 inhibition | O89049 | Potency, µM (highest dose often 114 µM), most hits filed as inhibitors | 1% of 390,000 active | recombinant rTrxR1, NADPH fluorescence consumption, selenite substrate | AID 588453; also: nearly all actives have a fitted effect of over 65% in size
Target sequence (O89049 whole entry, looked up): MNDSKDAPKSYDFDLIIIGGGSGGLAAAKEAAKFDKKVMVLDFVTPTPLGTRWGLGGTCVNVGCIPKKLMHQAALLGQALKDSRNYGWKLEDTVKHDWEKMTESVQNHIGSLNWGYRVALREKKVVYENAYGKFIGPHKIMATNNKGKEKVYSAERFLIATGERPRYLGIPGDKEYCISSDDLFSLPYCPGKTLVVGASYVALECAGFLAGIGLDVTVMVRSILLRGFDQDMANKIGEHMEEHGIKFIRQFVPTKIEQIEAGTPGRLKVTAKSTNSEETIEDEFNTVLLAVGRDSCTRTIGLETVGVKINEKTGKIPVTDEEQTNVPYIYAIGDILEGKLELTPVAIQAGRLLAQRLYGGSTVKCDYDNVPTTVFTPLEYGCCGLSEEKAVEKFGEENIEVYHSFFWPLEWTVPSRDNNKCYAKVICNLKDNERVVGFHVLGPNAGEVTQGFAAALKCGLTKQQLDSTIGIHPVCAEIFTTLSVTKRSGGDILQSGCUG
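Rat TrxR1 (90 nM in the dispensed reagent) was pre-reduced with 400 uM NADPH for 5 min at room temperature, then incubated with compound for 15 min. After 400 uM selenite was added, NADPH fluorescence (Ex 340/Em 450 nm) was followed for 8 min.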
AT treatment: potential ataxia-telangiectasia treatments restoring KAP-1 phosphorylation | F2112 A-T fibroblasts, KAP-1 phosphorylation AlphaLISA; neocarzinostatin DNA damage 30 min before lysis | Potency, µM (series often up to 57.5 µM), hits mostly activators | 0.19% of 320,000 active | AID 485349; also: nearly all actives have a fitted effect of over 45% in size
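ATM-like activity read as KAP-1 phosphorylation via AlphaLISA donor/acceptor antibody pairs after lysis and 6 hr at 25C. Cells were ATM-null patient fibroblasts (F2112, hTERT), dosed 60 min, then exposed to the DSB inducer NCS for 30 min.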
N370S GC mod: inhibits or activates N370S mutant glucocerebrosidase. P04062. N370S GC spleen homogenate, 4MU-glucoside fluorescence. Potency, µM (highest dose often 59.4 µM), actives largely listed as inhibitors. 0.092% of 330,000 active. AID 2101
TrxR1 substrate: is turned over as a substrate by rat TrxR1; purified TrxR1 substrate turnover, NADPH consumption readout; Potency, µM (top dose mostly 114 µM); 0.01% of 390,000 active; AID 588456; also: nearly all actives have a fitted effect of over 50% in size
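Rat TrxR1, dispensed at 90 nM, was prereduced with 400 uM NADPH (final) for 5 min at ~22 deg C, then incubated with compound 15 min before 400 uM selenite. A first-read NADPH fluorescence drop versus no-compound background flagged substrates.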
pAkt inh: Akt phosphorylation inhibition. 0.32% of 360,000 active. Neuro2A IGF-stimulated pAkt S473 HTRF, 20 min; stronger effect = lower value. activity change, % for hits at 50 µM; in the data active = activity change below about -80%; inconclusive = mostly about -51% to -80%
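Neuro2A cells (4,500/well, DMEM with 0.5% FBS) were treated with compound at a single 50 µM final concentration, stimulated with 6 nM IGF for 20 min at 37 °C, and lysed. Phospho-Akt Ser473 was read by HTRF as 665/615 ratio ×10^4.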
Pin1 inhibitor: inhibitors of human Pin1; Q13526; Pin1 FP peptide displacement, HiFluor488, 10 min; Potency, µM (highest dose often 115 µM), most hits filed as inhibitors; 0.009% of 390,000 active; active = well fitted inhibition curve with a large enough effect in the polarisation, with a control signal flat, not every such curve was filed as active; inconclusive = small, poorly fitted or top-dose-only effect, or effect the other way, or a change in a side signal; inactive = no such curve, though single readings can be large or run the other way; the % refers to the polarisation
Target sequence (Q13526 whole entry, looked up): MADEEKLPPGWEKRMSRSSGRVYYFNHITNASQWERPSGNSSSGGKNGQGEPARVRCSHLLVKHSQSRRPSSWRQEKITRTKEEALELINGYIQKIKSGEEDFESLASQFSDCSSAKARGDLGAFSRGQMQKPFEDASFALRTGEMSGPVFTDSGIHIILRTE
Hits are given with their value; 0 = inactive; ? = inconclusive; - = not tested or not shown; [ ] = dose if it differs, or a comment. Rows were chosen to be rich in hits. Some 1.4% of all compounds tested hit in one or more screens of this group. Unless noted, calls follow the shape of the dose curve; as a rule, active = well fitted curve in the direction sought with a large enough effect; inconclusive = small, poorly fitted or top-dose-only effect, or another doubt; inactive = no such curve, though single readings can be large; an effect the other way counts as inactive or inconclusive.

SMILES	TrxR1 inh	AT treatment	N370S GC mod	TrxR1 substrate	pAkt inh	Pin1 inhibitor
CCc1nnc(SCC(=O)Nc2ccc(Cl)cc2F)c2cc3occc3n12	0	-	-	0	-	0
COc1ccc(C)cc1S(=O)(=O)NCC(c1cccs1)S(=O)(=O)c1ccc(C)cc1 (stereo not given)	0	-	-	0	-	0
CC1CN(N=Cc2ccc([N+](=O)[O-])o2)C(=N)O1 (stereo not given)	35.5µM	-	-	0	0	0
O=C(/C=C/c1ccco1)Nc1ccc(CN2CCOCC2)cc1	0	0	0	0	0	0
CNc1ccc(Br)cc(C(=O)/C=C/c2cccc(OC)c2OC)c1=O	0	0	0	0	-	0
COc1ccc(/C=N/NC(=O)c2cccc(C(=O)N/N=C/c3ccc(OC)cc3)n2)cc1	50µM	0	0	0	0	0
COC(=O)C1=C(C)N(Cc2ccc(OC)cc2)C(=O)/C1=C\c1ccco1	35.5µM	0	0	0	0	0
Cc1ccc(C(=O)Nc2sc3c(c2C(=O)O)CCCC3)o1	0	0	0	0	0	?
COc1cc(/C=C2\SC(=Nc3ccccc3)N(CCc3c[nH]c4ccccc34)C2=O)ccc1OC(C)C(=O)O (stereo not given)	0	0	0	0	0	-
CCN1C(C(=O)c2ccccc2)=C(OC(=O)COc2ccc(OC)cc2)c2ccccc2S1(=O)=O	13µM	-	-	0	-	0
O=c1c(Cl)cc(Cl)nn1-c1ccccc1	25µM	0	0	0	0	0
O=C(Cc1cc(=O)[nH][nH]1)N/N=C/c1c(F)cccc1Cl	0	0	0	0	0	0
Cc1ccc(C(=O)CCNc2ccc(F)c(Cl)c2)o1	56µM	0	0	0	0	0
COc1ccc(-n2cnnc2)cc1	0	0	0	0	-123%	0
N#CN1CCC(NC(=O)c2cccc(F)c2)CC1	-	-	-	-	-	0
Cn1ncc(S(=O)(=O)Cc2ccccc2)c(Br)c1=O	0.95µM	-	-	0	-	-
Cc1ccc(CNC(=O)CSc2ccsc2[N+](=O)[O-])cc1	50.1µM	0	0	0	0	0
CNc1ccc(Br)cc(C(=O)/C=C/c2cccc(Cl)c2Cl)c1=O	11µM	0	0	0	0	?
CC1(C(=O)N/N=C/c2ccc([N+](=O)[O-])o2)CC1(Br)Br (stereo not given)	45µM	0	0	0	0	0
COC(=O)C1C=CC(OC2OC(COC(C)=O)C(OC(C)=O)C(OC(C)=O)C2OC(C)=O)n2c(=O)n(-c3ccccc3)c(=O)n21 (stereo not given)	11.2µM	-	-	0	0	0
CN1CCN(S(=O)(=O)c2ccc(Sc3nnnn3-c3ccccc3)c([N+](=O)[O-])c2)CC1	?	0	0	0	0	0
Cc1ccc(S(=O)(=O)NCCC(=O)Oc2ccc3ccc(=O)oc3c2)cc1	56.2µM	0	?	0	0	0
COc1ccc(CCNC(=O)/C=C/c2ccco2)cc1	35.5µM	0	0	0	0	0
O=S(=O)(c1ccc2c(c1)OCCO2)N1CCN(S(=O)(=O)c2cc(F)c(F)cc2F)CC1	-	-	-	-	-	0
CN(CC(=O)Nc1ccc(Cl)cc1)Cc1cc(=O)n2ccsc2n1	0	0	0	0	0	0
SMILES	TrxR1 inh	AT treatment	N370S GC mod	TrxR1 substrate	pAkt inh	Pin1 inhibitor
O=C(O)CNc1cccc(-c2nn3c(=O)cc(N4CCNCC4)nc3s2)c1	-	-	-	-	-	0
COC(=O)c1[nH]c2ccc(C)cc2c1NS(=O)(=O)c1ccc(F)cc1	0	0	0	0	-119.4%	0
COc1cc(NC(=O)C(OC(=O)CNC(=O)c2ccccc2)c2ccccc2)cc(OC)c1 (stereo not given)	-	-	-	-	-	0
COc1ccc(-c2csc(NC(=S)NC(=O)/C=C/c3ccco3)n2)cc1OC	0	0	0	0	0	0
CCN(CC)/[N+]([O-])=N/Oc1cc(O/N=[N+](\[O-])N(C)C)c([N+](=O)[O-])cc1[N+](=O)[O-]	11µM	-	0	0	-	0
O=C1c2sc3nc4ccccc4n3c2C(=O)N1c1ccccc1Cl	4µM	0	0	0	0	0
O=C1CCc2cc([S+](=O)([O-])Nc3ccc(N[S+](=O)([O-])c4ccc5c(c4)CCC(=O)N5)cc3)ccc2N1	-	-	-	-	-	0
O=C(CC12CC3CC(CC(C3)C1)C2)N/N=C/c1ccc([N+](=O)[O-])o1	40µM	0	0	0	0	0
CCOc1ccc(C(=O)NC(=S)Nc2cccnc2)cc1[N+](=O)[O-]	0	-	0	0	0	0
COc1ccc(C2=CC3=C(Br)C(=O)C(C)(OC(=O)c4ccco4)C(=O)C3=CO2)cc1 (stereo not given)	50µM	0	0	0	0	?
O=C1NC2c3c(I)sc(I)c3C(=O)C2O1 (stereo not given)	2.5µM	-	-	0	0	?
Cc1sc2ncn(-n3c(C)ccc3C)c(=O)c2c1C	?	0	0[2.35 µM]	0	0	0
O=S(=O)(c1ccc(N2CCC(c3ccc(Cl)cc3)=N2)cc1)N(CCO)CCO	0	31.6µM	?	0	?	0
Cc1ccc(S(=O)(=O)NC(C(=O)Oc2ccc3ccc(=O)oc3c2)c2ccccc2)cc1 (stereo not given)	50.1µM	0	?	0	0	0
COc1ccc(-c2nnn3c2nc(NCCc2ccc(OC)c(OC)c2)c2ccccc23)cc1	0	-	-	0	-	0
O=C(NCCCc1cnc[nH]1)NCCCN(Cc1ccc(Cl)c(Cl)c1)c1ccc(Br)cn1	-	-	-	-	-	0
CN1CCN(C(=O)C(C(=O)c2ccc(F)cc2)n2ccccc2=O)CC1 (stereo not given)	0	0	0	0	-99%	0
COc1ccc(C(=O)/C=C/Sc2nc3ccccc3o2)cc1	1µM	0	0	0	0	0
CCCSC1=NC2(CCN(C(=O)NC3CCCCC3)CC2)N=C1c1ccc(OC)cc1	0	-	-	0	-	0
CC(=O)OCC1OC(n2ccc3ccccc32)C(OC(C)=O)C(OC(C)=O)C1OC(C)=O (stereo not given)	0	0	0	0	0	0
c1ccc(-c2nn3c(C4CCCCC4)nnc3s2)cc1	0	0	0	0	-114%	0
CC(C)(C)n1ncc2c(=O)n(Cc3cccc(Cl)c3Cl)cnc21	0	-	-	0	-	-
COc1ccc(CCN(C)CCCN2CCc3cc(OC)c(OC)cc3CC2=O)cc1OC	-	-	0	-	-	-
CN(c1ccccc1C(=O)O)S(=O)(=O)c1ccc2[nH]c(=O)oc2c1	0	0	0	0	-	0

Source: PubChem (National Center for Advancing Translational Sciences (NCATS))
